# Laboratory results from PubChem BioAssay AID2685 (National Center for Advancing Translational Sciences (NCATS), 2010).
# The campaign covered roughly 320,000 compounds. About 2,100 (0.66%) were called active. Inconclusive results (about 53%) are left out. Calls follow the shape of the dose curve; as a rule, active = well fitted inhibition curve with a large enough effect in the signal ratio, with a control signal flat (not every such curve was filed as active); inconclusive = small, poorly fitted or top-dose-only effect, or effect the other way, or a change in a side signal; inactive = flat fitted curve, though single readings scatter; the % refers to the signal ratio. Only a selection was taken, and actives are over-represented in it overall.
# Assay: qHTS Assay for Lipid Storage Modulators in Drosophila S3 Cells;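 as to cell number change: cells counted by Cell Tracker Red CMTPX staining in the red channel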; as to lipid storage change, negative = inhibition: % is scaled to controls: 0 for no effect and ±100 for the full control effect
# Conditions: BODIPY lipid droplet fluorescence, 18-24 h, cells fed with added oleic acid; cell number change: measured here: cell count max response; series mostly up to 46.1 µM; lipid storage change, negative = inhibition: at the top concentration
# Text: NIH Molecular Libraries Probe Production Centers Network [MLPCN] NIH Chemical Genomics Center [NCGC] MLPCN Grant: 1 R03 MH085686-01 Assay Submitter (PI): Beller, Mathias; Max-Planck-Institut fur Biophysikalische Chemie NCGC Assay Overview: Storing lipids as a reservoir for energy or the anabolism of elementary metabolites is a common feature of probably all cells and is conserved from bacteria to humans. The universal cellular lipid storage organelle is the so-called lipid storage droplet (LD). Although ubiquitous, LDs share a simple structure composed of a hydrophobic core that harbors the storage lipids, which is shielded by a droplet-specific phospholipid monolayer to which proteins are attached. The current model of LD biogenesis involves an incorporation of the lipid core into the membrane leaflets of the endoplasmic reticulum (ER) followed by a subsequent budding-like maturation of a LD, which ultimately pinches off. Once released, LD volume can increase by localized lipogenesis or fusion of existing droplet. Storage lipids are re-mobilized enzymatically by lipase activity. Lipase regulation in the adipocyte is heavily studied and involves multiple components including catecholamine signaling, the LD-associated proteins Perilipin and comparative gene identification (CGI-58) and at least two lipases named hormone sensitive lipase (HSL) and adipocyte triglyceride lipase (ATGL). LD regulation outside of the adipocyte is poorly understood and only few components are known. However, there is an urgent need to learn more about ectopic fat depots as mislocalized storage of lipids, for example in the liver or muscle, is an eminent health problem associated with insulin resistance or the metabolic syndrome. We developed a laser-scanning cytometer assay to enable 1,536-well screening and combined the results of the small molecules screen with an RNAi database based on lipid storage.
# Triacsin C (Sigma-Aldrich T-4540), an inhibitor of long-chain fatty acyl CoA synthetase that blocks synthesis of triglycerides, was used as a positive control for lipid under-storage. A total of 23 nL of compound solution of different concentrations were transferred to the assay plates using a Kalypsys pin tool equipped with a 1,536-pin array containing 10-nL slotted pins (FP1S10, 0.457-mm diameter, 50.8 mm long; V&P Scientific). One microliter of oleic acid (400 uM) was added, and the plate was lidded with stainless steel rubber gasket lined lids containing pinholes. […] Fluorescence was detected by excitation of the fluorophores with a 488-nm laser on an Acumen Explorer (TTP Lab Tech). The total intensity in channel 2 (500-530 nm) reflected lipid droplet accumulation. Cells were detected using channel 3 (575-640 nm) with 5-um width and 100-um depth filters. The ratio of the number of objects in PMT channel 2 over the number of objects in PMT channel 3 was also calculated. Percent activity was computed relative to an internal control (100% inhibited lipid droplet deposition due to the presence of 20 uM Triacsin C), which was added to 32 wells/plate.
# Potency is read from the fitted curve at half-maximal effect.
Compound,"lipid storage change, negative = inhibition",cell number change [%],Potency,outcome
Cc1ccc(N=Cc2ccc(O)cc2O)cc1F,28.9% (inactive),,,
CC(C)(C)CC(=O)Nc1nn[nH]n1,2.6% (inactive),-2.51,,
CC1(C)CC(=O)C=C(NCCc2ccc(S(N)(=O)=O)cc2)C1,,7.43,29.1 µM (active),
CCOC(=O)c1sc2nc3n(c(=O)c2c1C)CCCCC3,14.1% (inactive),-6.59,,
COc1ccc(N2CCN(C(=O)CN3C(=O)NC4(CCCCCC4)C3=O)CC2)cc1,,-6.83,5.8 µM (active),
Cc1ccc(S(=O)(=O)N(CC(=O)NCCSc2ccccn2)c2cc(C)cc(C)c2)cc1,-21.1% (inactive),-8.96,,
COc1ccc(-n2nc([N+](=O)[O-])c(=NCCc3ccc(OC)c(OC)c3)n2O)cc1,,-7.82,0.82 µM (active),
CN(C)S(=O)(=O)Nc1ccccc1F,-12.4% (inactive),-0.564,,
CC(C)(C)NC(=O)CCc1nnc(Cc2c[nH]c3ccccc23)o1,21.4% (inactive),-0.239,,
COc1ccc(C(NC(=O)CNC(C)=O)C(=O)Nc2ccc3c(c2)OCCO3)cc1 (stereo not given),-2.63% (inactive),8.96,,
Cc1nnc2n(c1=O)C(CS(=O)(=O)c1ccc3ccccc3c1)CS2 (stereo not given),7.18% (inactive),2.91,,
COc1ccc(O)c(-c2cc(-c3ccccc3[N+](=O)[O-])[nH]n2)c1,7.36% (inactive),-1.9,,
O=C(CNC(=O)c1ccncc1)N/N=C/c1cc(Br)ccc1O,-6.45% (inactive),-8.8,,
CC1(C(=O)NCc2ccccc2)Oc2ccccc2NC1=O (stereo not given),,-4.11,23.1 µM (active),
CN(C)S(=O)(=O)c1ccc(NC=C(C#N)C#N)cc1,,-16.2,,inactive
O=C(Nc1cccc(F)c1)c1c(F)c(F)c(F)c(F)c1F,,,,inactive
CS(=O)(=O)c1ccc2sc(NC(=O)c3cc4ccccc4o3)nc2c1,,-15.1,,inactive
Cc1cc(CN2CCC(N3CCC(C(=O)NC4CC4)CC3)CC2)cc(C)c1O,,-10.6,,inactive
O=C(CSc1nc(-c2ccc(F)cc2)nc2c1Cc1ccccc1O2)Nc1ccc(C(=O)O)cc1,4.47% (inactive),-7.56,,
CN(C(=O)CSc1nnc(-c2ccccc2)n1C)C1CCS(=O)(=O)C1 (stereo not given),14.6% (inactive),,,
CC(C)CN(C(=O)C1CCCC1)C1CCS(=O)(=O)C1 (stereo not given),-4.14% (inactive),-27.9,,

Compound,"lipid storage change, negative = inhibition",cell number change [%],Potency,outcome
COc1cccc(-c2cc(C(=O)N/N=C/c3ccco3)c3ccccc3n2)c1,-13.5% (inactive),,,
Cc1cc(Nc2ccc(F)c(F)c2)nc(-c2ccccc2O)n1,-1.55% (inactive),-20.3,,
O=C(CN(C(=O)CCC(=O)Nc1ccccn1)c1ccc2c(c1)OCCO2)NCCc1ccccc1,9.9% (inactive),-14.1,,
CC(=O)c1c(C)[nH]c(C(=O)Nc2ccccn2)c1C,,-7.6,29.1 µM (active),
CN1CCN(C(=O)C(=O)c2cn(CC(=O)N3CCCC3)c3ccccc23)CC1,-2.97% (inactive),-8.67,,
O=C(NCCC1CCCCN1S(=O)(=O)c1ccccc1)C(=O)NC1CCCC1 (stereo not given),9.91% (inactive),-1.87,,
CCn1cc([N+](=O)[O-])c(C(=O)N2CCOCC2)n1,-9.37% (inactive),-13.3,,
Cn1c(SCC(=O)Nc2ccc3nc(SCC(=O)NC4CC4)sc3c2)nnc1-c1ccccc1,-1.58% (inactive),-15,,
CCO[C@@H]1OC(C(=O)NC2CC2)=C[C@H](c2csc3ccccc23)[C@H]1CCCO,-22.9% (inactive),0.265,,
Cc1cc(=O)[nH]c(N/N=C/c2ccc(Cl)cc2Cl)n1,13.3% (inactive),3.1,,
O=C1CCCc2ccccc2N1,5.18% (inactive),15.4,,
Cc1c(C(=O)NCCC2=CCCCC2)oc2ccc(S(=O)(=O)N3CCOCC3)cc12,16.1% (inactive),-13.3,,
CCn1c(=O)c(=O)[nH]c2c(=O)oc3ccc(S(=O)(=O)Nc4ccc(OC)cc4)cc3c21,,1.26,4.61 µM (active),
CN1C(=O)/C(=C/c2ccccc2Cl)Sc2ccc(C(=O)NCc3cccnc3)cc21,9.31% (inactive),-7.77,,
Cc1cc(NC(=O)c2cc([N+](=O)[O-])cc([N+](=O)[O-])c2C)no1,-8.89% (inactive),11.7,,
Cc1ccc(C)c(-n2c(SCC(=O)O)nc3sc4c(c3c2=O)CCCC4)c1,,13,0.116 µM (active),
COc1ccccc1N(CC(=O)Nc1ccccc1C(=O)N1CCCC1)S(C)(=O)=O,,1.61,18.4 µM (active),
Cc1cc(C(=O)CN2C(=O)C(=O)N(Cc3ccccc3)C2=O)c(C)n1Cc1ccc(F)cc1,18.7% (inactive),-8.57,,
Cc1cccc(C(=O)Nc2ccc(O)cc2)c1,-0.178% (inactive),4.55,,
Cc1n[nH]c(C)c1S(=O)(=O)N1CCc2ccccc21,11.4% (inactive),-2.98,,
O=C(O)c1ccc(-c2nc(-c3ccc(Cl)c(Cl)c3)cs2)cc1,8.4% (inactive),6.89,,

Compound,"lipid storage change, negative = inhibition",cell number change [%],Potency,outcome
CN(Cc1cnn(C)c1)C(=O)c1cc(COc2c(F)cccc2F)on1,13.2% (inactive),16.3,,
CCO[C@@H]1OC(C(=O)N2CCN(Cc3ccccc3)CC2)=C[C@H](C2CC2)[C@H]1CCCO,-11.3% (inactive),7.31,,
O=C(Nc1cccc(C(F)(F)F)c1)c1cccnc1N1CCN(CCO)CC1,,,,inactive
O=C(Nc1ccccc1F)C(=O)c1cn(CC(=O)N2CCCCC2)c2ccccc12,8.05% (inactive),-5.77,,
COC(=O)CSc1n[nH]c(=S)s1,-3.44% (inactive),-9.98,,
CCOC(=O)C1=C(N)OC2=C(C(=O)CC(C)(C)C2)C1c1cccnc1 (stereo not given),26.8% (inactive),-4.63,,
COc1ccc(Cl)cc1NC(=O)COC(=O)c1c(-c2ccccc2)noc1C,,-24.6,,inactive
COc1ccc(NC2CCCN(C(=O)c3ccc4nc(C)c(C)nc4c3)C2)cc1OC (stereo not given),,,,inactive
NNC(=O)c1cc(C2CC2)nc2ccc(Br)cc12,0.205% (inactive),-5.67,,
COC(=O)CSc1nnc(CNS(=O)(=O)c2ccc(Cl)cc2)n1C,,-22.7,20.6 µM (active),
CCOc1ccc(C(C)NC(=O)c2cc(=O)[nH]c3ccccc23)cc1OCC (stereo not given),,6.31,0.0021 µM (active),
COc1ccc(OC(=O)/C=C/c2ccc([N+](=O)[O-])cc2)cc1,-3.13% (inactive),3.89,,
O=C1CC(c2ccco2)CC(O)=C1C=Nc1cc(Cl)cc(Cl)c1 (stereo not given),,13.6,25.9 µM (active),
NS(=O)(=O)c1ccc(CNC(=S)NC2CCCCC2)cc1,,-8.89,,inactive
CCOC(=O)c1ccc(-c2ccc(/C=N/NC(=O)Cc3nnc(N)s3)o2)cc1,4.22% (inactive),-10.3,,
COc1ccc(CCNC(=O)C2CCC(=O)N2Cc2ccccc2Cl)cc1OC (stereo not given),-20.8% (inactive),-14.8,,
O=C(CNc1ccc2ccccc2c1)N/N=C/c1ccc([N+](=O)[O-])o1,,,,inactive
CC(C)C1Oc2ccccc2N(CC(=O)N(Cc2ccncc2)Cc2ccco2)C1=O (stereo not given),0.319% (inactive),-0.805,,
COc1ccc(CC(=O)OCC(=O)Nc2ccc(C(=O)Nc3ccc(OC)cc3)cc2)cc1,0.407% (inactive),6.99,,
